Source: PubChem BioAssay (National Center for Advancing Translational Sciences (NCATS))
Shown are actives, neighbours in structure and some others; about 3.2% of the full set was active somewhere.
p53null 39C kill: p53 null cell cytotoxicity, nonpermissive temperature. Potency, µM (titrated, usually from 46.1 µM), for the others: at the top dose activity, negative = cell killing, usual class: cytotoxic. actives 0.97% (n = 55,000). AID 904. H1299 p53-null (neo) cells, 39C, ATPlite viability, 24 h;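 further: potency means the concentration at half of the fitted maximal effect; 0% = DMSO only and -100% = full killing by 100 µM tamoxifen; nearly all actives have a fitted effect of over 50% in size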
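ATP-luminescence viability readout (ATPlite, 20 min RT) after 24 hr compound treatment at 39C of H1299-neo or H1299-p53A138V cells; titration up to 46 uM; normalized to DMSO and 100 uM tamoxifen; Hill-fit AC50.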
S16 viability: cytotoxicity in S16 Pmp22-F2sN Schwann cells | S16 Pmp22-F2sN Schwann cells viability, CellTiter-Glo, 24 h | Potency, µM (doses to about 57.5 µM), inactives show at the top dose activity change, negative = cytotoxicity, hits mostly cytotoxic | actives 0.48% (n = 43,000) | AID 1508642; further: potency means the concentration at half of the fitted maximal effect; on the % scale 0 is the no-effect control and ±100 the full control effect; nearly all actives have a fitted effect of over 65% in size
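CellTiter-Glo counter-screen, qHTS, 1536-well. Cells: S16(c9) Pmp22-F2sN, 500-1,000/well in DMEM + 10% FBS. Cpd 23 nL pin transfer, 24 h, 37C/5% CO2. Read: luminescence, CCD imager.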
p53null 32C kill: kills p53 null cells at the permissive temperature; actives 0.62% (n = 55,000); H1299-neo p53 null cells, ATP luminescence, 24 h, 32C; AID 903; Potency, µM (series often up to 46.1 µM), inactives show at the highest dose activity change, negative = cytotoxicity, most hits filed as cytotoxic;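 further: potency means the concentration at half of the fitted maximal effect; 0% = DMSO only and -100% = full killing by 100 µM tamoxifen; nearly all actives have a fitted effect of over 55% in size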
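We seeded p53-null H1299-neo cells, incubated them overnight at 37C, and added compounds across a range up to 46 uM. After 24 hours at 32C, ATP reagent was applied for 20 min at room temperature and luminescence recorded.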
pS6 MEF inh: reduces mTORC1 signaling in Tsc2 and p53 null MEF cells | Tsc2-/- p53-/- MEF, phospho-rpS6 immunofluorescence/PI, 24 h | Potency, µM (highest dose often 38.3 µM), inactives show at the highest dose activity change, negative = inhibition, actives largely listed as inhibitors | actives 0.78% (n = 44,000) | AID 493208;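 further: potency means the concentration at half of the fitted maximal effect; plate controls were DMSO for no effect and rapamycin for full effect; nearly all actives have a fitted effect of over 50% in size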
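Immunofluorescence of rpS6 phosphorylation in Tsc2-/-, p53-/- MEFs after 24 h compound exposure, normalized to propidium iodide signal. Activity is expressed as % positive cells, thresholded with 7.5 nM rapamycin.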
PMP22 txn: PMP22 gene transcription modulation; S16 Pmp22-F2sN Schwann cells (luciferase reporters placed in the Pmp22 gene), FLuc/NLuc coincidence luminescence, 24 h; Potency, µM (series often up to 57.5 µM), for inactives: at the top dose activity change, negative = inhibition, hits mostly inhibitors; actives 2% (n = 43,000); active means clear falling dose curves in both reporters; inconclusive means both reporters move, but less clearly or upward; inactive means either reporter flat; the % is the NLuc reporter signal; further: potency means the concentration at half of the fitted maximal effect; on the % scale 0 is the no-effect control and ±100 the full control effect
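Luminescent read-out of sequential FLuc and NLuc signals from a reporter embedded in the Pmp22 3' UTR of S16 Schwann cells, taken after 24 h compound exposure at 37C; compounds reducing both signals score as inhibitors of expression.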
NLuc sat counter: NanoLuc enzyme inhibition artifact for PMP22 screen. actives 4% (n = 690). AID 1508638. Secreted NLuc enzyme (filtered S16 cell medium), Nano-Glo luminescence. shares compounds with PMP22 txn. Potency, µM (series often up to 57.5 µM), for inactives: at the highest dose activity change, negative = inhibition, hits mostly inhibitors; further: potency means the concentration at half of the fitted maximal effect; on the % scale 0 is the no-effect control and ±100 the full control effect
NLuc Km ctr: NanoLuc inhibition at Km substrate, PMP22 artifact check | shares compounds with PMP22 txn | secreted NLuc enzyme, coelenterazine luminescence, Km conditions | Potency, µM (highest dose often 57.5 µM), for inactives: at the top dose activity change, negative = inhibition, most hits filed as inhibitors | actives 5% (n = 690); further: potency means the concentration at half of the fitted maximal effect; on the % scale 0 is the no-effect control and ±100 the full control effect
FLuc ctr PMP22: firefly luciferase enzyme inhibition artifact for PMP22 screen | 690 tested, under 10 active | AID 1508640 | purified P. pyralis FLuc, luminescence, 10 min | Potency, µM (series often up to 57.5 µM), for inactives: top-dose activity, negative = inhibition, usual class: inhibitors | shares compounds with PMP22 txn; further: % of control where 0% means no effect
Target sequence (P08659 whole entry, looked up): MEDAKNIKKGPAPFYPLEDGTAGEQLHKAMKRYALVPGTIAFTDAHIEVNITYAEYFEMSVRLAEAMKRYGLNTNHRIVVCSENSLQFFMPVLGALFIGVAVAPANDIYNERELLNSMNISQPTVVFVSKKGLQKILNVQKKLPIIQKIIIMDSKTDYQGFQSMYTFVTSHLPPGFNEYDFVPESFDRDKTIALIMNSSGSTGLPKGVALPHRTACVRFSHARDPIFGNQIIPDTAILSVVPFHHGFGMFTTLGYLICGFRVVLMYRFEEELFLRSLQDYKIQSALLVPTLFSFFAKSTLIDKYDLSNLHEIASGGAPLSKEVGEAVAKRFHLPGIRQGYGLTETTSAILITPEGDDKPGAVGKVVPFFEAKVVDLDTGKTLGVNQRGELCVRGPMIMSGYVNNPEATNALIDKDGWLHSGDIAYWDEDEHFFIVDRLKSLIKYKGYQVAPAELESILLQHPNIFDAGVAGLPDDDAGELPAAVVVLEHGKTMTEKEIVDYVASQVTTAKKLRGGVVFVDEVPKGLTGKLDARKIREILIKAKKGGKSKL
S16 F2sN tox cnf: S16 Schwann cell cytotoxicity, confirmatory; AID 1508641; shares compounds with PMP22 txn; Potency, µM (series often up to 57.5 µM), without a hit: top-dose activity change, negative = viability loss, hits mostly cytotoxic; actives 7% (n = 690); S16 Schwann cells viability, CellTiter-Glo ATP luminescence, 24 h; further: potency means the concentration at half of the fitted maximal effect; on the % scale 0 is the no-effect control and ±100 the full control effect
PMP22 txn cnf: confirmation of modulators of PMP22 gene transcription in S16 cells; S16 Schwann cells Pmp22-F2sN, dual luciferase, 24 h; Potency, µM (series often up to 57.5 µM), inactives show at the top dose activity change, negative = inhibition, actives largely listed as inhibitors; actives 22% (n = 690); shares compounds with PMP22 txn; active means clear falling dose curves in both reporters; inconclusive means both reporters move, but less clearly or upward; inactive means either reporter flat; the % is the FLuc reporter signal; further: potency means the concentration at half of the fitted maximal effect
* = called active by the depositor; ? = inconclusive; nt = no result shown. Unless noted, the call rests on the fitted dose curve; in most records, active means well fitted curve in the direction sought with a large enough effect; inconclusive means small, poorly fitted or top-dose-only effect, or another doubt; inactive means no such curve, though single readings can be large; an effect the other way counts as inactive or inconclusive.

SMILES | p53null 39C kill | S16 viability | p53null 32C kill | pS6 MEF inh | PMP22 txn | NLuc sat counter | NLuc Km ctr | FLuc ctr PMP22 | S16 F2sN tox cnf | PMP22 txn cnf
Cc1ccccc1Cn1nnc2c(=O)[nH]c(C3CCN(C(=O)c4ccc(F)cc4)CC3)nc21 | 18% | -14% | 10% | 1% | 10µM* | ? | -11% | 6% | -11% | -45%
Cc1ccccc1S(=O)(=O)Cc1ccc(C(=O)NCc2ccccc2Cl)o1 | -9% | -3% | 5% | -16% | ? | -9% | -4% | ? | 4% | -2%
COc1nnc(-c2ccc(N3CCCCC3)c(NC(=O)c3ccccc3)c2)c2ccccc12 | -9% | ? | 15% | -2% | 14µM* | ? | ? | 5% | 0% | ?
COc1ccccc1-c1cc(C(F)(F)F)nc(S(=O)(=O)CCCC(=O)Nc2ccc(F)c(Cl)c2)n1 | 7% | 8% | 9% | 9% | -3% | nt | nt | nt | nt | nt
CCCCn1c(=N)n(CCOc2ccccc2OC)c2ccccc21 | ? | ? | -9% | 12µM* | 20µM* | -10% | 1% | -10% | ? | ?
COc1cc2ccccc2cc1C(=O)Nc1ccc2oc(-c3cccc(Cl)c3Cl)nc2c1 | 37% | ? | 3% | ? | 4.2µM* | -10% | 1% | -28% | 27µM* | 12µM*
CCOc1ccccc1NC(=O)C1CCN(S(=O)(=O)c2c(C)noc2/C=C/c2ccco2)CC1 | 11% | 0% | 3% | -14% | 9.5µM* | ? | -4% | 6% | 9% | -15%
CC(=O)c1cccc(Nc2nc(-c3ccccc3Cl)nc3ccccc23)c1 | ? | -2% | 2% | 15% | 11µM* | 5.4µM* | 0.86µM* | -5% | -10% | -27%
O=C(CSc1nc(-c2ccc(F)cc2)[nH]c1-c1ccc(F)cc1)Nc1ccc2c(c1)OCO2 | ? | ? | 2% | -16% | ? | nt | nt | nt | nt | nt
COc1ccc(-c2noc(CSc3nnc(C)n3-c3ccc(F)cc3)n2)cc1 | -6% | -10% | -10% | -5% | ? | ? | ? | ? | -9% | -27%
Cc1cccc(NC(=O)Cn2c(=O)oc3cc(S(=O)(=O)NCc4ccccc4)ccc32)c1 | -7% | -10% | ? | 0% | 11µM* | -2% | -18% | 5% | -3% | -16%
Cc1ccccc1Nc1c(-c2cccc(O)c2)nc2ccc(Br)cn12 | -4% | -13% | -7% | -25% | -28% | nt | nt | nt | nt | nt
Cc1c(C(=O)OC2CCC(C)CC2)[nH]c2c1C(=O)CC(c1ccccc1Cl)C2 (configuration not stated) | 38% | -28% | 29% | ? | 10µM* | ? | -5% | 6% | 10% | -23%
